Screening data: PubChem, several laboratories
CD11b adhes enh: increases human CD11b/CD18 adhesion to fibrinogen; 93,000 tested, 0.07% active; activation, % at 10 µM; K562 CD11b/CD18 adhesion to fibrinogen, ATPlite luminescence;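 active = 10 µM primary screen giving 50% or more activity, confirmed by 40% or more on retest at that dose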
CD11b adhes inh: CD11b/CD18-fibrinogen binding inhibition | 93,000 tested, 0.54% active | inhibition, % at 10 µM | P05107+P11215 | K562 CD11b/CD18 adhesion to fibrinogen, ATPlite luminescence; Mn2+ added to activate the integrin;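 active = primary inhibition of 50% or more at 10 µM, then 40% or more on retest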
E coli WT exp: E. coli BW25113 growth inhibition, expanded screen; OD600 absorbance; growth inhibition, % at 100 µM; 98,000 tested, 0.15% active; AID 710;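 active = growth inhibition above about 50% at one test dose, limit read from the data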;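 also: growth measured after 20 h incubation at 37 °C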
Cav32 inh: blocks human Cav3.2 T-type calcium channel; O95180; B-score at 10 µM; 100,000 tested, 4% active; AID 449739; Cav3.2-expressing cells, Fluo-4 calcium fluorescence FDSS; hits give low values;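 active = single-dose well whose peak fluorescence ratio is a statistical outlier from its plate by either plate-standardised score or position-corrected B-score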
* hit, by the source's call; . = no result given. The sample as a whole holds a higher share of hits than the screen did.

SMILES	CD11b adhes enh	CD11b adhes inh	E coli WT exp	Cav32 inh
COC(=O)COc1cccc2c(=O)n(CC(=O)NCCc3ccccc3)ccc12	.	.	.	-0.58
O=C(CCC1N=C2c3ccccc3N=C(SCc3ccccc3Cl)N2C1=O)NCc1ccco1 (centres undefined)	0	-3	-4	-4.2*
CCC(C)NC(=O)CCS(=O)(=O)c1ccc2c(c1)n(C)c(=O)c(=O)n2C (centres undefined)	0	-6	1	0.91
CC1=C(C(=O)Nc2ccccc2)C(c2ccco2)C(C#N)=C(SCc2ccccc2)N1 (centres undefined)	5	-12	-23	-4.2
COCCOC(=O)c1c(C)oc2ccc(NS(=O)(=O)c3ccccc3)cc12	-4	-6	-1	-2.8
NC(=O)c1cc2ccc(O)cc2oc1=NCc1ccccc1	.	.	-29	-7.6*
COc1ccc(S(=O)(=O)N2CCCCC2)cc1	0	8	9	-0.77
Cc1cc(Cl)c(OCCCNCc2ccccc2)c(Br)c1	1	-5	57*	-2.6
O=C(Cn1c(C(=O)N2CCN(C3CCCC3)CC2)cc2sccc21)c1ccccc1	2	15	4	-0.72
OCC[C@H]1C[C@@H](O)[C@H](O)[C@@]2(CCCO2)O1	.	.	.	0.78
CCn1c(CNC(=O)COc2ccc(C(C)C)cc2)nnc1SCC(=O)Nc1ccccc1	3	-29	5	-4*
CCN(CC)S(=O)(=O)c1cccc(NC(=O)Nc2cccc(C(F)(F)F)c2)c1	-6	98	13	-5.8*
O=C(Nc1cccn(Cc2c(Cl)cccc2Cl)c1=O)c1c(Cl)cccc1Cl	.	.	-13	-6.5*
COc1ccccc1N1CCN(C(=O)CCNS(=O)(=O)c2ccc(Br)s2)CC1	.	.	-6	-4.7*
COc1ccc(CN(C(=O)CN2C(=O)COc3ccccc32)C2CCCC2)c(OC)c1	-2	-16	-5	-0.81
Cc1cc(C(=O)OCC(=O)NCc2ccco2)c(C)n1-c1ccc(F)cc1	-1	22	-4	-4.4*
CCOC(=O)Cn1c(=O)oc2cc(S(=O)(=O)NCCc3ccc(OCC)c(OCC)c3)ccc21	3	37	3	0.56
CCn1c(CNc2ccc(Cl)cc2)nnc1SCc1ccc(C)cc1	.	.	.	-3.8*
CCOC(=O)C1=C(C)NC(SCC(=O)Nc2nc(C)cs2)=C(C#N)C1c1cccs1 (centres undefined)	2	48	-9	-6.9*
O=C(Nc1nnc(-c2ccc3c(c2)CCCC3)o1)C1CCCCC1	57	-7	-7	0.3
COc1ccc(CC(=O)Nc2ccc(-c3noc(-c4cccc(OC)c4)n3)cc2)cc1	.	.	-9	-4.2*
Cc1ccc(NC(=O)C(c2ccc(Cl)cc2)N2CCCCC2)cc1 (centres undefined)	0	-2	-4	-7*
COc1ccc([N+](=O)[O-])cc1NC(=O)CC(C)c1ccccc1 (centres undefined)	-3	-9	1	-3.4
CCn1c(O)c(/C=N/N=C/c2ccccc2)c2ccc(C3=NNC(=O)CC3)cc21	9	-22	-16	0.31
COCCOc1cc(-n2ccnc2SC)c(Cl)cc1Cl	-3	-2	-5	0.53
SMILES	CD11b adhes enh	CD11b adhes inh	E coli WT exp	Cav32 inh
COc1ccc(C(NC(=O)c2c(F)c(F)c(F)c(F)c2F)c2ccccc2)cc1 (centres undefined)	-3	4	.	.
COC(=O)CN=C1OC(=O)N2C(=O)C3=C4[C@@H](C[C@H]5C(=O)N(c6ccccc6)C(=O)[C@H]5[C@H]4[C@@]12Cc1ccccc1)[C@H]1C(=O)N(c2ccccc2)C(=O)[C@H]1[C@H]3C	.	.	.	-0.78
Cc1sc2ncnc(N3CCN(c4ncccn4)CC3)c2c1C	-1	8	12	-1.5
C#CCNC(=O)C1=C[C@H](c2ccc(C(F)(F)F)cc2)C[C@H](OCc2ccc(CO)cc2)O1	.	.	.	-0.7
O=C(OCC#CCSc1nnc(-c2cccc3ccccc23)o1)c1cccs1	-3	-18	-28	-4.7*
O=C(CCSc1nc(-c2ccc3c(c2)OCO3)cc(C(F)(F)F)n1)NCc1ccccc1	.	.	.	-1.1
COc1cccc(C(c2c(NC(=O)c3ccccc3)sc(C)c2C)N2CCN(C)CC2)c1 (centres undefined)	1	13	.	.
COc1ccc(OC)c(NC(=S)NCCC(c2ccccc2)c2ccccc2)c1	.	.	.	-7.8*
CC(C)(C)OC(=O)CNC(=O)c1[nH]cnc1C(=O)N[C@@H](Cc1ccccc1)C(=O)OC(C)(C)C	.	.	.	-1.6
Cc1ccc(NC(=O)COC(=O)C(CC(C)C)N2C(=O)C3CC=CCC3C2=O)c(C)c1 (centres undefined)	4	3	.	.
O=C(c1ccccc1Nc1ccc(SC(F)F)cc1)N1CCCCCC1	.	.	-9	-6.8*
O=c1ccc(NS(=O)(=O)c2ccc(Cl)cc2)cn1Cc1ccc(Cl)c(Cl)c1	.	.	4	-4.4*
CCOC(=O)c1ccc(NS(=O)(=O)c2ccc(SC)cc2)cc1	-1	-13	2	-1.2
CCC(C)Oc1cccc(C(=O)Nc2ccccc2N2CCOCC2)c1 (centres undefined)	10	2	-9	-5.3*
Cc1cc2n(n1)C(c1ccccc1)Nc1ccccc1-2 (centres undefined)	7	3	4	0.7
CCc1nnc(NC(=O)CSc2ccc(-c3nc4ccc(C)cc4[nH]3)cn2)s1	30	28	.	.
NC(=O)C(c1ccc(Cl)cc1)c1ccc(Sc2ccc(Cl)cc2)nn1 (centres undefined)	-1	44	3	-4.3*
COc1ccccc1N(CC(=O)NCc1ccccc1)C(=O)CCC(=O)Nc1ccccn1	.	.	.	0.46
O=C(NCC(=O)N1CCCCC1)c1ccc(Cl)cc1Cl	-4	0	5	0.61
O=C(NCCO)c1ccc2[nH]c3c(c2c1)CCCC3	2	-10	-3	0.76
CCOC(=O)Cc1csc(NC(=O)CSc2ncnc3c2cnn3-c2ccccc2Cl)n1	-4	47	-12	-6.2*
N=c1n(Cc2ccccc2)c2ccccc2n1CC(O)COc1ccccc1 (centres undefined)	-2	8	23	-4.9*
CCc1cccc(NC(=O)CCSCCC(=O)Nc2cccc(CC)c2)c1	4	3	-7	-7.5*
Fc1cccc2sc(Nc3nnc(-c4ccccc4)o3)nc12	.	.	-20	-5*
Cc1sc2ncn(CC(=O)OC(C)C)c(=O)c2c1C	-3	4	1	-0.76
SMILES	CD11b adhes enh	CD11b adhes inh	E coli WT exp	Cav32 inh
CCCCc1nc2ccccc2c(=O)n1NC(=O)c1c(O)c2c(n(CC(C)C)c1=O)CCCC2	-3	4	-11	-9.9*
COc1ccc(OC)c(NC(=O)C23CC4CC(C2)CC(n2cnc(Br)n2)(C4)C3)c1	4	4	2	0.67
CCCCN1CNC(=S)N(Cc2ccccc2)C1	-3	-1	.	.
O=C(CN(Cc1ccccc1)S(=O)(=O)c1ccccc1)N/N=C/c1ccc2c(c1)OCO2	.	.	-5	-4.2*
Cc1cc(SCC(=O)N2CCC(c3noc4ccc(F)cc34)CC2)nc2ccccc12	19	-2	-15	-5*
COc1ccc(C2CC(=O)c3cnc(NC(=O)c4ccccc4)nc3C2)c(OC)c1 (centres undefined)	0	-2	0	-3.3*
O=S(=O)(NC1CC1)c1ccc(S(=O)(=O)N(Cc2ccccn2)C2CCCC2)cc1	-7	0	0	-0.96
